This is a sample that favours compounds with a hit; in the whole collection about 4.8% have one here.
hcDAF12 agonist – H. contortus DAF-12 nuclear receptor activators, primary screen, cell-based, luminescence, HEK293, lit1-tk-luc reporter; HEK293 hcDAF-12 lit1-tk-luc reporter; 0% DMSO, 100% Δ7-dafachronic acid; activation, % at 6.8 µM; hit rate 1.4% among 370,000; AID 652067, 2013;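 active means activation above the mean of all tested compounds plus 3 SD, cut at about 5.5% in these data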
DAX1 inh-1 – DAX1 (NR0B1) inhibitors on StAR promoter, primary screen, cell-based, luminescence, SF-1 (NR5A1), full-length DAX-1; HEK293T StAR-luciferase reporter, SF-1/DAX-1 repression relief; inhibition, % at 6.8 µM; hit rate 1.1% among 370,000; AID 652010, 2013;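 active means inhibition above the mean over all tested compounds plus 3 SD, cut at about 3.6% in these data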;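 further: higher inhibition means more luminescence from relief of DAX-1 repression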
DAX1 inh-2 – DAX1 (NR0B1) inhibitors, primary screen, cell-based, HEK293, Gal4-DAX1, luciferase luminescence; hit rate 0.99% among 340,000; inhibition, % at 6.75 µM; HEK293 Gal4-DAX1 luciferase reporter; Nuclear receptor subfamily 0 group B member 1 (Homo sapiens), P51843;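 active means inhibition above the mean over all tested compounds plus 3 SD, cut at about 4.2% in these data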;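 further: inhibition shows as a rise in luminescence from relieved DAX1 repression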
Target sequence (P51843 207-470 limits assumed): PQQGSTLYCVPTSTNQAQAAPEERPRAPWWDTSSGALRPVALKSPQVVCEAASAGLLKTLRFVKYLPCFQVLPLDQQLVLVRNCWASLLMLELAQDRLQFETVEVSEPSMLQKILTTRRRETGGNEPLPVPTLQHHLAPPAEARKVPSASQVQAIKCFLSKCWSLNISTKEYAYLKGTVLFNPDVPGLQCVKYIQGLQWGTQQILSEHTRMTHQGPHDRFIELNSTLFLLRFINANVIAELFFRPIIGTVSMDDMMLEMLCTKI
SMARCA2 act – SMARCA2 (BRM) function activators, primary screen, cell-based, luminescence, high throughput; MG213 cells, MMTV-luciferase reporter, dexamethasone, overnight; activation, % at 9.1 µM; hit rate 1% among 370,000; AID 652017, 2013; in the data active means activation above about 7.8%
hgDAF12 agonist – H. glycines DAF-12 receptor agonists, primary screen, cell-based, luminescence, HEK293, GAL4 fusion, UAS-luciferase; Nuclear hormone receptor DAF-12 (Heterodera glycines), GAL4 fusion; activation, % at 6.8 µM; hit rate 1.8% among 370,000; HEK293 GAL4-hgDAF12 UAS-luciferase reporter, agonist luminescence; normalized to butyrate control;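 active means activation above a cutoff set at the mean of all screened compounds plus 3 SD, cut at about 10% in these data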
ssDAF12 agonist – S. stercoralis DAF-12 nuclear receptor activators, primary screen, cell-based, luminescence, HEK293, GRIP1 co-expression, lit1-tk-luc. Nuclear hormone receptor DAF-12 (Strongyloides stercoralis). HEK293 ssDAF-12/GRIP1 lit1-tk-luc reporter; % of 3 µM dafachronic acid response. activation, % at 6.8 µM. hit rate 1% among 370,000. AID 652126, 2013;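 active means activation above the mean over all tested compounds plus 3 SD, cut at about 0.9% in these data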
hgDAF12 ag – H. glycines DAF-12 receptor agonists, confirmation, cell-based, luminescence, HEK293, GAL4-LBD fusion. shares compounds with hgDAF12 agonist. HEK293 GAL4-hgDAF12 luciferase reporter, agonist mode; percent of butyrate response. activation, % at 6.8 µM. hit rate 80% among 3,300;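 active means mean activation over triplicate wells above the hit cutoff derived from the earlier primary screen, cut at about 11% in these data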
LXRb DAF12 ctr – LXR agonists, Gal4 luciferase reporter, confirmation, counter-screen for hgDAF-12 agonist project, cell-based, luminescence, HEK293, H. glycines campaign. shares compounds with hgDAF12 agonist. 24 h. activation, % at 6.8 µM. 3,300 tested, under 10 active. AID 743051, 2013;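 active means mean activation of the triplicate above a set limit carried over from the primary screen, none filed active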
Numbers stand for hits; n = inactive; x = no result given.

SMILES	hcDAF12 agonist	DAX1 inh-1	DAX1 inh-2	SMARCA2 act	hgDAF12 agonist	ssDAF12 agonist	hgDAF12 ag	LXRb DAF12 ctr
CC(=O)C(/C=N/c1cc(-c2ccc(C)cc2)nn1-c1ccccc1)=C(\C)O	5.6	n	n	n	19	1.1	n	n
O=C(O)CCC(=O)Nc1ccc(N=Nc2ccccc2)cc1	x	x	n	x	x	x	x	x
Clc1cccc(Cc2c(-c3ccccc3)nc3c4ccccc4ccn23)c1	n	n	x	n	n	n	x	x
CCOC(=O)C1(Cc2cccc(Cl)c2)CCCN(C(=O)c2cc(C)[nH]n2)C1 (stereo not given)	n	n	n	n	n	n	x	x
Clc1cccc(CNc2ccn3nc(-c4cccc(Cl)c4)cc3n2)c1	n	n	x	n	13	n	n	n
c1cnn2c(-c3ccc4c(c3)CCO4)cnc2c1	n	n	x	n	14	n	n	n
Cc1ccc(Nc2cc(C)c3c(O)cccc3n2)cc1C	n	n	n	n	15	n	15	n
COc1ccccc1C(=O)Nc1ccnn1C1CCN(C(=O)c2cnsn2)CC1	n	n	n	n	n	n	x	x
CN(C)S(=O)(=O)c1ccc2nc(NC(=O)c3cccs3)sc2c1	5.6	3.8	n	n	15	n	19	n
Cc1occc1C(=O)N/N=C/c1cccc2ccccc12	5.8	n	n	n	21.1	1.0	14.2	n
CC(=NNC(=O)c1ccncc1)c1ccccc1Cl	n	n	n	n	n	n	x	x
COc1cccc(-c2nnc(-c3ccc(C)o3)o2)c1	n	4.1	n	n	14	n	19	n
CNS(=O)(=O)c1ccc(NC(=O)c2ccc(Cl)cc2Cl)cc1	n	n	n	n	n	n	x	x
O=C1c2ccccc2C(=O)N1CCc1c[nH]c2ccccc12	n	3.6	13	n	19	n	13	n
CCN(CC)S(=O)(=O)c1ccc(C(=O)Nc2cc3oc4ccccc4c3cc2OC)cc1	n	n	n	n	n	n	x	x
CCOc1ccccc1N(C)S(=O)(=O)c1ccc2[nH]cc(C(=O)N(CCOC)CCOC)c(=O)c2c1	n	n	n	n	n	n	x	x
CCc1ccc(NC(=O)c2cnccn2)cc1	n	n	n	n	15	n	13	n
CN(C(=O)/C=C/c1ccccc1)C1CCCCC1	n	n	x	n	14	n	17	n
O=C(Nc1ccc(Br)cc1)c1ccccc1Br	n	n	4.9	n	13	n	16	n
Clc1ccc(-c2cc3nc(NCc4cccc(Cl)c4)ccn3n2)cc1	n	3.9	x	n	14	n	17	n
O=C(CCN1CCN(c2ccccc2)CC1)N/N=C/c1ccc([N+](=O)[O-])o1	n	n	n	n	n	n	x	x
O=C(c1ccco1)N1CCN(Cc2nnc(-c3cccc(Cl)c3)o2)CC1	n	n	n	n	n	n	x	x
CCCCSc1nnc([C@H](CC(C)C)NC(=O)OC(C)(C)C)o1	n	n	n	n	n	n	x	x
Cc1c(NC(=O)COC(=O)c2ccccc2Cl)c(=O)n(-c2ccccc2)n1C	n	n	n	n	n	n	x	x
O=C(NCCN1C(=O)C2C3C=CC(C3)C2C1=O)Nc1ccc(Br)cc1 (stereo not given)	n	n	n	n	13	n	11	n
SMILES	hcDAF12 agonist	DAX1 inh-1	DAX1 inh-2	SMARCA2 act	hgDAF12 agonist	ssDAF12 agonist	hgDAF12 ag	LXRb DAF12 ctr
O=C(N/N=C\C=C\c1ccco1)c1cc(-c2ccc3ccccc3c2)n[nH]1	n	n	n	n	16	n	n	n
CN(C)C(CNC(=O)c1ccc([N+](=O)[O-])cc1Cl)c1ccco1 (stereo not given)	n	n	n	n	n	n	x	x
Cc1noc(C)c1COc1ccccc1C(=O)NCCc1ccc(S(N)(=O)=O)cc1	n	n	n	n	n	n	x	x
Cc1cc(/C=N/NC(=O)c2ccoc2C)cc(C)c1O	n	4.3	4.8	n	18.4	n	13.6	n
O=C(/C=C/c1ccccc1[N+](=O)[O-])Nc1ccccc1	n	4.0	6.7	n	18	n	16	n
O=C(NCc1ccccc1)c1nc2c(nnn2Cc2cccc(Cl)c2)c(=O)[nH]1	n	n	n	n	n	n	x	x
NC(N)=Nc1nc(C2COc3ccccc3O2)cs1 (stereo not given)	n	n	n	n	14	n	18	n
O=C(NC1CCCCN(Cc2cccc(C(F)(F)F)c2)C1=O)c1cccc(C(F)(F)F)c1 (stereo not given)	n	n	x	n	n	n	x	x
O=C(Nc1ncccc1O)c1ccc(S(=O)(=O)NCc2ccco2)cc1	n	4.3	n	n	21	n	20	n
C/C(=N\Nc1nccnc1Cl)c1ccc(O)cc1	6.5	n	n	n	16.3	n	11.0	n
O=C(O)c1ccc(-c2nc(-c3ccccc3)cs2)cc1	n	n	6.5	n	13	n	n	n
Oc1ccc(N=Nc2c(O)ccc3ccccc23)cc1	n	n	n	n	n	n	x	x
COC(=O)C1C(=O)c2c([nH]c(C(=O)OC3CCCCC3)c2C)CC1C (stereo not given)	n	n	5.3	n	15	n	12	n
CCC(=O)c1ccc(O)cc1	n	n	n	n	n	n	x	x
N/C(=N\NC(=O)c1cccs1)c1cc2cc(Cl)ccc2oc1=O	n	n	n	n	19	n	n	n
Cc1cc(C)n2nc(SCC(=O)N3CCc4ccccc43)nc2n1	n	n	n	n	n	n	x	x
Cc1ccc(C2=N/C(=C\N(C)C)C(=O)O2)cc1	n	n	n	n	15	n	n	n
CC(C)(C)c1ccc(OCCn2ccccc2=O)cc1	6.2	n	n	n	16	n	17	n
O=C(Oc1cccc2ccccc12)C1CC1	n	n	n	n	n	n	x	x
Cc1cc(NCCN2CCOCC2)n2ncc(-c3ccccc3)c2n1	n	n	n	n	n	n	x	x
Cc1cccc(CCNC(=O)C2CCN(S(=O)(=O)c3ccccc3)CC2)c1	n	n	n	n	n	n	x	x
O=C1CCC(C(=O)Nc2ccc(Cl)cc2)N1 (stereo not given)	n	n	n	n	n	n	x	x
Cc1cccc(Nc2nc3c(s2)CCCC3)c1	n	n	n	n	18	n	16	n

Compound activity: PubChem, The Scripps Research Institute Molecular Screening Center
